Compounds with a hit are over-represented: about 6.2% of the library has one in this group of screens.
AI-2 QS modul: Vibrio harveyi AI-2 quorum sensing modulation; Vibrio harveyi JMH597 AI-2 luminescence/OD600 ratio, 9 h; hits give low values; strain lacks LuxN and CqsS sensors; 0 = neutral-control median; activity change, % at 7.5 µM; 300,000 tested, 0.4% active; AID 2094; in the data active = activity change below about -75%, passing the limit was not always enough;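 note: luminescence divided by OD600 gain over 9 h not by final OD600 alone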
AHR activator: human AHR activation | P35869 | 320,000 tested, 2.5% active | activation, % at 5 µM | AHR-responsive luciferase reporter cells, luminescence; in the data active = activation above about 47%;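 note: 0% = vehicle wells and 100% = reference agonist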
Target sequence (P35869 whole entry, looked up): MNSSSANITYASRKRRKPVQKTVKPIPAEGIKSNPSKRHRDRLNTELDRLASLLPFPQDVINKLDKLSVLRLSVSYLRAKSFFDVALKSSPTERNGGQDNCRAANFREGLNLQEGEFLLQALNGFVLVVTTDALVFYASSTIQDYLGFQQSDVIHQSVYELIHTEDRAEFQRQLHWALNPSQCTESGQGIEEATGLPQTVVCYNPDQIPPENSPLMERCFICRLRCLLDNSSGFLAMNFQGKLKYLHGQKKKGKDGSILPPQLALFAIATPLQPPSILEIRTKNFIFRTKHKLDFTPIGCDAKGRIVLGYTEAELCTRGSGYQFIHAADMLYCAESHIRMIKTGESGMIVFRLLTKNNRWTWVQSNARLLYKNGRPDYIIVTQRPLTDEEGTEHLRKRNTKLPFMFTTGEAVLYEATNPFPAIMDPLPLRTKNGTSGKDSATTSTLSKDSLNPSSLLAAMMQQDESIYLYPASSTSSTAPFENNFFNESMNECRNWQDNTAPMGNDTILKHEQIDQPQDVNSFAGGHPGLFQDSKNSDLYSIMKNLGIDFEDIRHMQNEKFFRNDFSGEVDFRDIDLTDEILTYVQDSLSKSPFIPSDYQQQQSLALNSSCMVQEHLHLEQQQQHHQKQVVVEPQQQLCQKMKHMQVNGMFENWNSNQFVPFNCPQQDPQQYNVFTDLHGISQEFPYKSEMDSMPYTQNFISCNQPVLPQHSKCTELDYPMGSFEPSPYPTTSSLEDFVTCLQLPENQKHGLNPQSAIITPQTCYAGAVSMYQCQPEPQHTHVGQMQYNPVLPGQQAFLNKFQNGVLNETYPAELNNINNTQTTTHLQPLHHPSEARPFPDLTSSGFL
Mot1-301 SUMO: SUMOylation pathway inhibition by Mot1-301 growth rescue. AID 2716. 320,000 tested, 1% active. S. cerevisiae Mot1-301 growth rescue, ATP luminescence, 38.5C; percent above DMSO median, 100 means doubled. growth rescue, % at 18.8 µM;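 active = every valid replicate shows activation above 250% relative to neutral control wells; inactive = the rest, any valid replicate at or below 250%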;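 note: OY570 slx delta 5 strain wells were the positive control but not used for scaling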
NTR1 ag: activates human neurotensin receptor 1. 330,000 tested, 0.17% active. NTR1-U2OS beta-arrestin-GFP spot imaging, agonist mode. P30989. AID 493036. activation, % at 20 µM;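 active = activation at or above 40% of the spot to cytoplasm intensity ratio, with at least 20 cells analyzed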;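 note: 0% = DMSO without peptide and 100% = 100 nM NTR1 peptide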
GRIN3A LBD mod: modulates the human NR3A ligand-binding domain. 340,000 tested, 2.5% active. Tm shift relative to glycine control, % at 25 µM. NR3A LBD differential scanning fluorimetry, Tm shift; 0% = protein alone, 100% = glycine-bound protein. AID 1259313;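 active = melting temperature shift of at least 10% of the positive control shift, at one fixed dose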
H9c2 protect: protects H9c2 cardiomyocytes from peroxide injury; H2O2 injury protection, ATPLite, 2 h; protection from H2O2 cell death, % at 20 µM; 360,000 tested, 0.63% active;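 active = compounds giving at least 50% protection of heart cells from peroxide-induced death in the single-dose screen, raw or plate-pattern-corrected value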;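 note: 0% = DMSO wells with peroxide and 100% = DMSO wells without peroxide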
Starred values were filed as active, the others as inactive.

CCc1nc2ccc(C(=O)NCc3ccccc3OC)cn2c1N(C)Cc1ccc(N(C)C)cc1 was read as H9c2 protect 5.
For CN(C)S(=O)(=O)c1ccc(C(=O)OCC2CCCO2)cc1 (centres undefined) the results were AI-2 QS modul -77*, Mot1-301 SUMO -9, GRIN3A LBD mod -1 and H9c2 protect 8.
For COc1ccccc1C(CC(=O)Nc1ccc(Cl)cc1)c1ccc(OC(C)C)cc1 (centres undefined) the results were AI-2 QS modul 14, AHR activator 2, Mot1-301 SUMO 12, NTR1 ag 2, GRIN3A LBD mod 12* and H9c2 protect -7.
For CN(/N=C/c1ccc(-c2ccc([N+](=O)[O-])cc2)o1)c1ccccc1 the results were AI-2 QS modul -1, AHR activator 34, Mot1-301 SUMO -5, NTR1 ag 2, GRIN3A LBD mod 13* and H9c2 protect -4.
`O=C(Nc1ccc(NC(=O)c2cccs2)cc1)c1cccs1` gave AI-2 QS modul 10, AHR activator -11, Mot1-301 SUMO 19, NTR1 ag 0, GRIN3A LBD mod 22* and H9c2 protect -2.
`COc1cc(/C=C(\C#N)C(=O)NCC2CCCO2)ccc1OC(C)C` (centres undefined) gave AI-2 QS modul 11, AHR activator -1, Mot1-301 SUMO 3, NTR1 ag 2, GRIN3A LBD mod 11* and H9c2 protect 11.
Screening Cc1nc(SCc2nc3ccccc3[nH]2)c2oc3cc(Br)ccc3c2n1 returned AHR activator 77*, Mot1-301 SUMO 54, NTR1 ag -3, GRIN3A LBD mod -6 and H9c2 protect -14.
`N#Cc1c(Nc2ccccc2)sc(C(=O)c2ccc(F)cc2)c1N` gave AI-2 QS modul 22, AHR activator 13, Mot1-301 SUMO 104, NTR1 ag 8, GRIN3A LBD mod 2 and H9c2 protect -19.
CN(Cc1ccccc1)C1CCCN(C(=O)c2ccc(Cl)s2)C1 (centres undefined) was read as AI-2 QS modul 11, AHR activator -3, Mot1-301 SUMO -7, NTR1 ag 0, GRIN3A LBD mod 0 and H9c2 protect 1.
O=C(Cn1cnc2c(NC(=O)OCc3ccccc3)ncnc21)NCCN1CCOCC1 was read as AHR activator 0, Mot1-301 SUMO 13, NTR1 ag -2, GRIN3A LBD mod -1 and H9c2 protect 4.
CCOC(=O)c1ccc(NC(=O)C2CCCN(c3cnccn3)C2)cc1 (centres undefined) was read as AI-2 QS modul -1, AHR activator 63*, Mot1-301 SUMO 3, NTR1 ag 0, GRIN3A LBD mod -1 and H9c2 protect -3.
`CC1CCc2sc3ncnc(N4CCN(C)CC4)c3c2C1` (centres undefined) gave AI-2 QS modul 11, NTR1 ag 2, GRIN3A LBD mod -1 and H9c2 protect 11.
`COc1ccc(-c2sc3ccc(OC)cc3c2C#Cc2cncn2C)cc1` gave AHR activator 75*, Mot1-301 SUMO 11, NTR1 ag 16, GRIN3A LBD mod -8 and H9c2 protect -11.
CC(C)(C)NC(=O)C1CCC(CNS(=O)(=O)c2cccc3nsnc23)CC1 (centres undefined) was read as AI-2 QS modul 8, AHR activator 0, Mot1-301 SUMO -7, NTR1 ag 0, GRIN3A LBD mod 10* and H9c2 protect -7.
Screening O=C(NNc1nc2c(F)cc(F)cc2s1)C1COc2ccccc2O1 (centres undefined) returned AI-2 QS modul 18, AHR activator 6, Mot1-301 SUMO 77, NTR1 ag 0, GRIN3A LBD mod -1 and H9c2 protect 6.
For O=C1C([N+](=O)[O-])=C(O)c2cccc3cccc1c23 the results were AI-2 QS modul 11 and Mot1-301 SUMO -5.
Screening O=C(O)CSc1ccc(NC(=O)Nc2ccccc2F)cc1 returned AI-2 QS modul 16, AHR activator 1, Mot1-301 SUMO -15, NTR1 ag 0, GRIN3A LBD mod 10* and H9c2 protect 1.
`COc1ccc(N=c2ssnc2Cl)cc1` gave AI-2 QS modul 38, AHR activator 18, Mot1-301 SUMO 22, NTR1 ag 0, GRIN3A LBD mod 22* and H9c2 protect 1.
For Cc1ccc(-c2cc(C(=O)N/N=C/c3ccc(Cl)cc3)n[nH]2)o1 the results were AHR activator 14, Mot1-301 SUMO 0, NTR1 ag 1, GRIN3A LBD mod 31* and H9c2 protect 3.
`CCCS(=O)(=O)NC(=O)C1(C)CCN(C(=O)c2ccc(SC(F)(F)F)cc2)C1` (centres undefined) gave H9c2 protect 3.
Screening Cc1ccc(C(C)(C)C)c(OCCCn2ccnc2)c1 returned AI-2 QS modul 38, AHR activator 48*, Mot1-301 SUMO 6, NTR1 ag 2, GRIN3A LBD mod -1 and H9c2 protect -9.
For CS(=O)(=O)N1CCN(c2ccccc2NC(=O)c2cc3ccccc3o2)CC1 the results were AI-2 QS modul 35, AHR activator 33, Mot1-301 SUMO -5, NTR1 ag 4, GRIN3A LBD mod -7 and H9c2 protect 33.
For C=CCN1C(=O)c2ccc(C(=O)N3CCN(S(=O)(=O)c4cccc(Cl)c4)CC3)cc2C1=O the results were AI-2 QS modul 19, AHR activator 2, Mot1-301 SUMO -11, NTR1 ag 1, GRIN3A LBD mod -4 and H9c2 protect 1.
`Cc1cc(C)cc(NC(=S)Nc2ccc(Cl)c(Cl)c2)c1` gave AI-2 QS modul 60, AHR activator 1, Mot1-301 SUMO 19, NTR1 ag 2, GRIN3A LBD mod 22* and H9c2 protect -20.
Screening Cc1[nH]c2ccccc2c1C(=O)C(=O)N1CCCc2ccccc21 returned AI-2 QS modul 13, AHR activator 12, Mot1-301 SUMO -4, NTR1 ag 0, GRIN3A LBD mod -1 and H9c2 protect -4.
CSCCC(NC(=O)c1ccco1)C(=O)NCC(C)(C)N1CCOCC1 (centres undefined) was read as AHR activator 0, Mot1-301 SUMO -8, NTR1 ag -2, GRIN3A LBD mod -1 and H9c2 protect 8.
CC(C)[C@H](NC(=O)c1ccco1)C(=O)OCC(=O)c1ccc2c(c1)NC(=O)CO2 was read as AI-2 QS modul 15, AHR activator 0, Mot1-301 SUMO 6, NTR1 ag 0, GRIN3A LBD mod 11* and H9c2 protect -2.
